High-throughput results (PubChem BioAssay)
The entries come from a sample that favours hits as a whole.
ALR H2O2 inh = inhibitors of human ALR sulfhydryl oxidase, primary screen, biochemical, H2O2 detection, HRP-luminol luminescence, single point; purified ALR, DTT oxidation; AID 485317, 2010; inhibition, % (no concentration beside the values); FAD-linked sulfhydryl oxidase ALR (Homo sapiens), P55789; hit rate 3.8% among 290,000;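 active = mean replicate inhibition above about 79%, with every replicate also reaching it, limit read from the data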
Target sequence (P55789 whole entry, looked up): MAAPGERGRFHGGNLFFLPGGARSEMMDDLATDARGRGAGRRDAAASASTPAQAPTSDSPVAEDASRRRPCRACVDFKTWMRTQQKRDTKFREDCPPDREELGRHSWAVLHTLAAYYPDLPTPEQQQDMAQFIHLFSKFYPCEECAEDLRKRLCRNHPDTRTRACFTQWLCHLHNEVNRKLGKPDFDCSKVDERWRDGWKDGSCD
ERp5 block = inhibitors of ERp5-driven insulin aggregation, primary screen, biochemical, turbidity, absorbance 650 nm, single point. Protein disulfide-isomerase A6 (Homo sapiens), Q15084. 90 min. inhibition, % at 9.99 µM. hit rate 0.05% among 350,000. AID 651711, 2012;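 active = mean replicate inhibition above about 25%, with every replicate also reaching it, limit read from the data, passing the limit was not always enough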
Target sequence (Q15084 whole entry, looked up): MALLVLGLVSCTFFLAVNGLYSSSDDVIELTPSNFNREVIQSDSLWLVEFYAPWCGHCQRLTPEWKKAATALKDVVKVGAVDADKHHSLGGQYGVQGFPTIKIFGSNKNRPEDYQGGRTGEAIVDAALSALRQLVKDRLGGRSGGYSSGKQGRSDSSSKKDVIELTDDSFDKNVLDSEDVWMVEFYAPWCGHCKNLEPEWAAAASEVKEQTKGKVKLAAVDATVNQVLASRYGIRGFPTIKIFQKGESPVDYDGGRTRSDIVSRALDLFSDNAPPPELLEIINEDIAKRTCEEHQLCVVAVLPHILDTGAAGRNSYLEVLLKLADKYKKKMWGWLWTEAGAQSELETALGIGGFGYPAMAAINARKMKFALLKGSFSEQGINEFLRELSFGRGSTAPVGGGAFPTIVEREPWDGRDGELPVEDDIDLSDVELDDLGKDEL
PDI inh = inhibitors of human PDI, primary screen, biochemical, turbidity, single point, plate reader. Protein disulfide-isomerase (Homo sapiens), P07237. PDI insulin aggregation turbidity, A650, 90 min. inhibition, % at 10 µM. hit rate 0.052% among 350,000. AID 588391, 2011;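 active = mean inhibition across replicates of 30% or more, whatever share of single replicates reach that level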
CendR NRP1 mod = modulators of CendR peptide binding to NRP-1, primary screen, biochemical, fluorescence polarization, uHTS. Neuropilin-1 (Homo sapiens), O14786. FAM-RPARPAR peptide binding to NRP-1. inhibition, % at 25 µM. hit rate 0.85% among 360,000. AID 602438, 2012;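 active = inhibition or corrected inhibition above about 18%, plus a signal ratio from 0.5 to 1.5, limit read from the data, passing the limit was not always enough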
PglD inh = C. jejuni PglD acetyltransferase inhibitors, primary screen, biochemical, DTNB colorimetric, single point. hit rate 0.098% among 360,000. UDP-N-acetylbacillosamine N-acetyltransferase PglD (Campylobacter jejuni). inhibition, % at 12.5 µM. purified PglD enzyme, DTNB colorimetric CoA detection; in the data active = inhibition above about 16%, passing the limit was not always enough
ARNT TACC3 PPI = disruptors of ARNT/TACC3 protein interaction, primary screen, biochemical, AlphaScreen, single concentration. Transforming acidic coiled-coil-containing protein 3 (Homo sapiens), Q9Y6A5. AlphaScreen His-ARNT PAS-B/GST-TACC3 binding, luminescence; TACC3 fragment carries E629A point mutation. inhibition, % at 9.99 µM. hit rate 0.66% among 390,000. AID 623870, 2012;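 active = mean inhibition of replicates at least 50% and at least half of replicates each reaching 50%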
Of the large screens only hits and unclear results are named; the others gave an inactive call.

COc1ccccc1NCCC(=O)O	none (no result: ALR H2O2 inh, PglD inh)
C[C@@H]1CN([C@@H](C)CO)C(=O)c2cc(-c3ccccc3)cnc2O[C@@H]1CN(C)C(=O)c1ccccc1F	none (no result: ALR H2O2 inh, PDI inh, CendR NRP1 mod)
COc1ccc(-c2nc(CS(=O)CC(=O)NCc3ccc4c(c3)OCO4)c(C)o2)cc1OC (stereo unspecified)	ALR H2O2 inh 99
Cc1cccc(NC(=O)Nc2ccncc2)c1	ALR H2O2 inh 84.5
CC(=O)N(C)C[C@H]1Oc2cc(C#CCC(C)C)ccc2S(=O)(=O)N([C@H](C)CO)C[C@@H]1C	none (no result: ALR H2O2 inh, PDI inh, CendR NRP1 mod)
Cc1cccc(C)c1NC(=O)CSc1nnc(-c2ccco2)c(-c2ccco2)n1	ALR H2O2 inh 99, ARNT TACC3 PPI 57 (no result: ERp5 block)
CC(C)OC(=O)Cn1cnc2ccc(Br)cc2c1=O	ALR H2O2 inh 89 (no result: ERp5 block)
CNC(=O)C[C@H]1CC[C@H]2[C@@H](COC[C@H](O)CN2Cc2ccccc2F)O1	none (no result: ALR H2O2 inh, PDI inh, CendR NRP1 mod)
COc1ccc(OCc2cc(C(=O)N3CCCCCCC3)no2)c(Cl)c1	none
CNC[C@H]1Oc2ccc(NC(=O)Nc3ccc4c(c3)OCO4)cc2CC(=O)N([C@@H](C)CO)C[C@H]1C	none (no result: ALR H2O2 inh, PDI inh, CendR NRP1 mod, ARNT TACC3 PPI)
CCCNC(=O)N1[C@@H]2CN(C(=O)Nc3ccc(F)cc3)c3ccccc3[C@@H]2[C@@H]1CO	none (no result: ALR H2O2 inh, PDI inh, CendR NRP1 mod)
CCC(=O)N1C[C@H](C)[C@@H](OC)CN(C)C(=O)c2ccc(NC(=O)c3ccc(F)cc3)cc2OC[C@@H]1C	none (no result: ALR H2O2 inh, PDI inh, CendR NRP1 mod, PglD inh, ARNT TACC3 PPI)
O=C1C2C(c3ccccc3)C=CC(c3ccccc3)C2C(=O)N1CCCO (stereo unspecified)	CendR NRP1 mod 22 (no result: ERp5 block)
COc1cc2ccccc2cc1C(=O)O	none (no result: ERp5 block)
O=C(NC1CCCC1)c1ccc(COCC(F)(F)F)o1	none (no result: PglD inh)
COc1ccc(NC(=O)Nc2ccc3c(c2)[C@H]2C[C@@H](CC(=O)O)O[C@@H](CO)[C@H]2O3)cc1	none (no result: ALR H2O2 inh, PDI inh, CendR NRP1 mod)
N#CC1=C(N)NC(=S)C(C(N)=O)C1c1ccc(Cl)cc1Cl (stereo unspecified)	none (no result: PglD inh, ARNT TACC3 PPI)
Nc1cc(=O)[nH]c(SCc2cccc3ccccc23)n1	ALR H2O2 inh 99
O=C(C[C@H]1CC[C@H](NS(=O)(=O)c2ccc(F)cc2)[C@@H](CO)O1)NC1CCC1	none (no result: ALR H2O2 inh, PDI inh, CendR NRP1 mod)
CCCn1nnnc1NCc1ccc(F)cc1	none (no result: PglD inh)
C[C@@H]1O[C@@H](Oc2c(-c3ccc(O)c(O)c3)oc3cc(O)cc(O)c3c2=O)[C@H](O)[C@H](O)[C@H]1O	ALR H2O2 inh 98.8, PDI inh 73.0
CC(C)c1ccc(NC2CCCN(C(=O)c3cscn3)C2)cc1 (stereo unspecified)	ALR H2O2 inh 99.4, CendR NRP1 mod 20.9
O=C(Nc1ccccc1)N[C@@H]1CC[C@@H](CCNS(=O)(=O)c2ccccc2F)O[C@H]1CO	none (no result: ALR H2O2 inh, PDI inh, CendR NRP1 mod)
CCN1c2ccccc2N(C)C1(C)c1ccccc1 (stereo unspecified)	ARNT TACC3 PPI 64.4 (no result: ERp5 block)
CCOC(=O)c1c(N)nn(C(=O)CC)c1-c1ccccc1	none (no result: ERp5 block)
O=C1CCCCN1CCC(=O)N1CCCC(N2CCN(c3cccc(Cl)c3)CC2)C1 (stereo unspecified)	ALR H2O2 inh inconclusive, CendR NRP1 mod 25
Cc1c2cc[n+](CCN3CCCCC3)cc2c(C)c2c1[nH]c1ccc(O)cc12	CendR NRP1 mod 33.9, ARNT TACC3 PPI 49.1 (no result: ALR H2O2 inh, ERp5 block, PglD inh)
CO[C@@H]1CN(C)C(=O)c2cc(NC(=O)C3CCCC3)ccc2OC[C@H](C)NC[C@@H]1C	none (no result: ALR H2O2 inh, PDI inh, CendR NRP1 mod)
Cc1ccc2c(C)c(C(=O)Nc3ccc(S(N)(=O)=O)cc3)oc2c1C	CendR NRP1 mod 39.6
CC(C)NC(=O)N(C)C[C@H]1Oc2ccc(NC(=O)Nc3cccc4ccccc34)cc2C(=O)N([C@@H](C)CO)C[C@@H]1C	none (no result: ALR H2O2 inh, PDI inh, CendR NRP1 mod)
O=C(O)c1ccccc1Nc1ccc(OC(F)F)cc1	ALR H2O2 inh 100 (no result: PglD inh)
CCOC(=O)C1=C(C)NC(=O)NC1c1ccc(N(CC)CC)cc1 (stereo unspecified)	ALR H2O2 inh 98
O=C(C[C@H]1CC[C@H](NC(=O)Nc2ccc(F)cc2)[C@H](CO)O1)NCCN1CCCC1	none (no result: ALR H2O2 inh, PDI inh, CendR NRP1 mod)
COc1ccc(C(=O)Nc2ccccc2C(=O)Nc2ccccc2C(=O)O)cc1	ALR H2O2 inh 98
Cc1ccc(C(=O)CSc2cc(C)[nH]c(=O)n2)cc1	ALR H2O2 inh 99
Cc1ccccc1NC(=O)C(NC1CCCCC1)C(C)C (stereo unspecified)	ALR H2O2 inh 99 (no result: PglD inh)
c1ccc(CN2CCC(=NNc3nc4ccccc4[nH]3)CC2)cc1	ALR H2O2 inh 99.1
CC(=O)N(C)C[C@H]1[C@H](c2ccc(-c3cccc(C#N)c3)cc2)[C@@H](CO)N1C(C)=O	none (no result: ALR H2O2 inh, PDI inh, CendR NRP1 mod)
O=C(N/N=C/c1cccc(O)c1)N/N=C/c1cccc(O)c1	ALR H2O2 inh 81.9
COc1cccc(-c2nc(CS(=O)(=O)CC(=O)NCCc3ccccc3)c(C)o2)c1	none
CO[C@H]1CN(C)C(=O)c2ccc(NC(C)=O)cc2OC[C@@H](C)N(C(=O)c2cccnc2)C[C@@H]1C	none (no result: ALR H2O2 inh, PDI inh, CendR NRP1 mod)
O=C(COc1ccccc1)NNc1nc2ccccc2s1	ALR H2O2 inh 99
Cc1cc(=O)oc2cc3c(cc12)OCCO3	none (no result: ERp5 block, PglD inh)
COc1ccc(O)c(CNc2ccccc2F)c1	ALR H2O2 inh 99
Cc1noc(C)c1S(=O)(=O)Nc1ccc2c(c1)C(=O)N([C@H](C)CO)C[C@H](C)[C@@H](CN(C)Cc1ccncc1)O2	none (no result: ALR H2O2 inh, PDI inh, CendR NRP1 mod)
CCOC(=O)c1c(CSc2ccsc2)n(C)c2cc(Br)c(O)c(CN(C)C)c12	ALR H2O2 inh 97 (no result: PglD inh)
C[C@@H]1O[C@@H](Oc2c(-c3cc(O)c(O)c(O)c3)oc3cc(O)cc(O)c3c2=O)[C@H](O)[C@H](O)[C@H]1O	ALR H2O2 inh 99.5, PDI inh 47.4
C[C@@H](NC(=O)C[C@H]1C[C@H]2c3cc(NC(=O)C4CCOCC4)ccc3O[C@H]2[C@H](CO)O1)c1ccccc1	none (no result: ALR H2O2 inh, PDI inh, CendR NRP1 mod)
Cc1ccccc1C(=O)NC(=S)Nc1ccccc1C(=O)O	none (no result: ARNT TACC3 PPI)
CCCNC(=O)Nc1ccc2c(c1)C(=O)N(C)C[C@@H](OC)[C@@H](C)CN(C(=O)C1CCOCC1)[C@H](C)CO2	none (no result: ALR H2O2 inh, ERp5 block, PDI inh, CendR NRP1 mod, ARNT TACC3 PPI)
CC(C)CC#Cc1cnc2c(c1)C(=O)N([C@H](C)CO)C[C@@H](C)[C@H](CN(C)Cc1ccccn1)O2	none (no result: ALR H2O2 inh, PDI inh, CendR NRP1 mod)
